A selection: hits, their analogues and other compounds. The true share with any hit is near 18%.
TGFb inhibitor – TGF-b pathway inhibition. HepG2 CAGA-GFP TGF-b/SMAD3 reporter, GFP fluorescence, 18 h; TGF-beta stimulated, 500 pg/mL final. Potency, µM (highest dose often 46.1 µM), without a hit: at the top dose activity, negative = inhibition, usual class: inhibitors. 410,000 tested, 1.2% active. AID 588855; note: potency is the fitted concentration of half-maximal effect; % is set by controls: 0 for no effect and ±100 for the full control effect; nearly all actives have a fitted effect of over 65% in size
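Using HEPG2 CAGA-GFP reporter cells at 1000 cells/well, we pinned test compounds, stimulated with recombinant TGF-beta (500 pg/mL final) and measured total well GFP after 18 h.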
DT40 TDP1 no CPT – qHTS for Inhibitors of human tyrosyl-DNA phosphodiesterase 1 (TDP1): qHTS in cells in absence of CPT; DT40 Tdp1-/- hTDP1 cells, no CPT, ATP luminescence, 48 h; Potency, µM (top dose mostly 46.2 µM), inactives show at the highest dose activity change, negative = growth inhibition, actives largely listed as inhibitors; 420,000 tested, 15% active; AID 686978, 2013; note: potency is the fitted concentration of half-maximal effect; % is set by controls: 0 for no effect and ±100 for the full control effect; nearly all actives have a fitted effect of over 55% in size
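A cellular qHTS used chicken DT40 cells lacking endogenous Tdp1 but carrying stably transfected human TDP1. Compounds were applied without camptothecin, and cell growth kinetics were judged by ATP-dependent luminescence after ≥48 hr.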
IL-1B inflam inh – inhibitors of inflammasome signaling (IL-1 beta secretion); 360,000 tested, 4.7% active; THP-1 LPS/ATP IL-1B secretion, AlphaLISA, 16 h; hits give low values; AID 743279; activity change, % at 57.5 µM; in the data active = activity change below about -50%; inconclusive = mostly about -30% to -49%; note: % is set by controls: 0 for no effect and ±100 for the full control effect
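THP-1 cells pretreated 1 hr with compounds (up to 57.5 uM final), then stimulated with LPS (250 ng/mL final) plus ATP (1.25 mM final); secreted IL-1B measured by AlphaLISA after 16 hr, decreased signal indicating inhibition.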
TDP1 block – TDP1 (human) enzyme inhibition. Q9NUW8. recombinant TDP1, AlphaScreen DNA substrate cleavage. Potency, µM (doses to about 130 µM), for the others: at the top dose activity change, negative = inhibition, usual class: inhibitors. 350,000 tested, 0.28% active; note: potency is the fitted concentration of half-maximal effect; % is set by controls: 0 for no effect and ±100 for the full control effect; nearly all actives have a fitted effect of over 40% in size
Target sequence (Q9NUW8 whole entry, looked up): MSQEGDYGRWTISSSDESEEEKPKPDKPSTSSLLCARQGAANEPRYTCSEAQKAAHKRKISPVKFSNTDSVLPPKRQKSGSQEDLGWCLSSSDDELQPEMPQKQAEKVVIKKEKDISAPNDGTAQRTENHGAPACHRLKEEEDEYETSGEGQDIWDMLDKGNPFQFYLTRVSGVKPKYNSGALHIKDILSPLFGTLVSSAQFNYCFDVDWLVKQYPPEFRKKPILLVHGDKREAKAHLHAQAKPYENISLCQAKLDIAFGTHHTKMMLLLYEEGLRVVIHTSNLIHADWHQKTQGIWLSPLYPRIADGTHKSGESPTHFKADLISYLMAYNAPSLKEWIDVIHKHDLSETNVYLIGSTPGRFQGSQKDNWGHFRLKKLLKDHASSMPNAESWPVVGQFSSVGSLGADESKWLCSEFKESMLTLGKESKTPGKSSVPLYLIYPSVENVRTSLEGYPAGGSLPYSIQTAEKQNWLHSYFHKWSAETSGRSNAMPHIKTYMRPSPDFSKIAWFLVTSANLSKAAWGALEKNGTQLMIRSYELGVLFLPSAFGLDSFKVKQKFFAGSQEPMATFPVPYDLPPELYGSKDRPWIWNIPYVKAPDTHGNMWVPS
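Enzyme-compound mixtures sat 15 min at room temperature, followed by a 5 min reaction with 15 nM final substrate and 10 min with AlphaScreen beads. Recombinant human Tdp1 was used at 1 nM final.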
HepG2 tox – counter-screen for TGF-b inhibitors: cytotoxicity in HepG2 cells | HepG2 CAGA-GFP viability, ATP luminescence, 18 h | Potency, µM (highest dose often 46.1 µM), for the others: top-dose activity change, negative = cytotoxicity, most hits filed as cytotoxic | 410,000 tested, 0.76% active; note: potency is the fitted concentration of half-maximal effect
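CellTiter-Glo luminescence gave cytotoxicity after 18 hours at 37 degrees C. The cells were HepG2 CAGA-GFP in 1% FBS DMEM, stimulated with 500 pg/mL TGF-beta after compound addition. %Activity was normalised to no-cell wells (complete cell-killing) and DMSO (no toxicity), and curves were fitted and classified.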
DT40 TDP1 CPT – DT40-hTDP1 cell growth loss with CPT; Potency, µM (series often up to 46.2 µM), without a hit: top-dose activity change, negative = growth inhibition, usual class: inhibitors; chicken DT40 Tdp1-/-;hTDP1 cells + 20 nM CPT, ATP luminescence, 48 h; 420,000 tested, 12% active; note: potency is the fitted concentration of half-maximal effect; % is set by controls: 0 for no effect and ±100 for the full control effect; nearly all actives have a fitted effect of over 55% in size
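Cell growth measured by CellTiter-Glo luminescence after a minimum 48 h, 37 C compound exposure with 20 nM CPT in Tdp1-knockout DT40 cells stably expressing hTDP1, seeded 400/well; qHTS titration format.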
* hit, by the source's call; ? = inconclusive; / = no result given; [ ] = another dose, or the depositor's remark. Unless noted, calls come from the whole dose curve; as a rule, active = well fitted curve in the direction sought with a large enough effect; inconclusive = small, poorly fitted or top-dose-only effect, or another doubt; inactive = no such curve, though single readings can be large; an effect the other way counts as inactive or inconclusive.

SMILES	TGFb inhibitor	DT40 TDP1 no CPT	IL-1B inflam inh	TDP1 block	HepG2 tox	DT40 TDP1 CPT
CC1CCN(C(=O)CCNS(=O)(=O)c2ccc3c(c2)c(=O)n(C)c(=O)n3C)CC1	19.1%	1.2%	-8.5	2.0%	0.1%	-0.9%
COc1ccc(Oc2c(-c3ccc(O)cc3O)n[nH]c2C)cc1	3.8%	-23.8%	26.2	9.6%	-7.9%	?
COc1ccc(S(=O)(=O)N(C)C[C@H]2Oc3ccc(NC(=O)Nc4ccccc4)cc3C(=O)N([C@H](C)CO)C[C@@H]2C)cc1	?	?	-29.7	2.6%	-20.1%	?
Cc1nn(Cc2ccc(Cl)cc2)c(C)c1NC(=O)c1c(-c2ccccc2)noc1C	-1.7%	-29.9%	3.6	-10.8%[56.1 µM]	-12.7%	16.4µM*
O=C(CSc1cccc[n+]1[O-])Nc1cccc(S(=O)(=O)NC2=NCCCCC2)c1	-21.2%	4.6%	-0.9	10.7%	-12.5%	2.4%
Cc1cc(C)n(-c2ccc(C(=O)Nc3cccnc3Cl)cc2)n1	-18.5%	?	-22.8	2.5%	-12.8%	?
O=C(c1cccc(F)c1)N1CCC2(CCN(Cc3cc(C(F)(F)F)cc(C(F)(F)F)c3)CC2)CC1	/	18.4µM*	/	/	/	?
COc1ccc(/C=N/NC(=O)c2cccc([N+](=O)[O-])c2)cc1OS(=O)(=O)c1ccc(C)cc1	0.0%	2.59µM*	16.0	-2.0%	8.7%	4.11µM*
CN(C)c1ccc(CN2CCC(C(N)=O)CC2)cc1	8.9%	-12.7%	2.0	-5.9%	-0.2%	-7.7%
COc1ccc(-c2nnc(NC(=O)c3cccs3)s2)c(OC)c1	-3.2%	29.1µM*	0.0	-5.1%	3.1%	16.4µM*
O=C(NCC(c1cccnc1)N1CCOCC1)C(=O)Nc1ccc(Cl)cc1 (stereo unspecified)	-4.9%	?	/	-1.3%	2.3%	?
COc1cccc(/C=N/NC(=O)c2[nH]nc3c2CCc2ccccc2-3)c1	-11.1%	4.11µM*	/	5.1%	-29.3%	4.11µM*
CCCn1c(NC(=O)c2ccccc2Br)nc2ccccc21	?	23.1µM*	4.9	10.0%	-45.8%	?
CS/C(N)=C(C#N)/C(C#N)=C(\N)SC	/	/	/	1.0%	/	/
Cc1ccc(Nc2nc(N3CCOCC3)c3ccccc3n2)cc1	?	20.6µM*	-104.3*	3.0%	-40.2%	20.6µM*
COC(=O)c1c(N2C(=O)[C@H]3[C@@H](C2=O)[C@]2(C(=O)Nc4c2ccc(C)c4C)N2CCC[C@@H]32)sc(C)c1C	?	16.4µM*	-10.1	5.4%	-28.6%	18.4µM*
CC(C)c1ccc(NC(=O)CSc2nc3ccccc3nc2Cc2ccccc2)cc1	2.7%	-24.2%	/	2.7%	0.0%	?
COc1ccccc1CNc1cc(-c2ccccc2OC)ncn1	/	2.91µM*	/	/	/	4.61µM*
CNc1snc(C)c1C(=O)OCC(=O)N(C)c1ccccc1	-3.7%	?	43.5	0.9%	-16.2%	-24.0%
Fc1cccc(Cl)c1CNCc1cccnc1	34.5%	-0.1%	38.7	/	3.0%	-9.0%
Fc1cccc2sc(Nc3nc4cc5c(cc4s3)OCO5)nc12	?	?	11.9	7.8%	-1.5%	20.6µM*
COc1cc(C(=O)COC(=O)c2cnc(C)cn2)ccc1OC(F)F	5.0%	-11.6%	14.4	5.4%[56.1 µM]	9.9%	-30.0%
O=c1/c(=C/c2ccco2)sc2n1CN(c1cccc(Br)c1)CN=2	8.8%	-12.8%	-50.1*	3.9%	-7.1%	-16.3%
COc1cc(/C=N/NC(=O)c2sc(N)c(C#N)c2C)cc(Br)c1O	-12.4%	?	-77.0*	5.1%	-1.0%	-28.8%
CCCn1ccnc1SCC(=O)Nc1c(C)n(C)n(-c2ccccc2)c1=O	-1.7%	-21.4%	0.0	0.4%	-1.2%	9.4%
CC1Cc2nc(SCC(=O)c3ccccc3)n(Cc3ccccc3)c(=O)c2S1 (stereo unspecified)	-0.2%	10.3µM*	?	7.6%	2.4%	10.3µM*
